Experiment [1] addresses Glutathione peroxidase 1 (Homo sapiens) (UniProt P07203). In words: Primary qHTS Assay for Inhibitors of Recombinant Selenoprotein Glutathione Peroxidase 1 (GPX1) (AID 1845191). Put shortly:
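GR-coupled assay: compounds preincubated 30 min at room temperature with GPX1, then reaction started with CHP; final 10 nM GPX1, 1 mM GSH, 0.5 mM CHP, 0.5 mM NADPH, 100 nM GR, 0.01% BSA, pH 7.5 Tris buffer. NADPH fluorescence (340/450 nm) read at 0 and 15 min.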
In general terms: qHTS replaces the single test concentration by a dilution series.

Experiment [2] concerns the target Phospholipid hydroperoxide glutathione peroxidase GPX4 (Homo sapiens) (UniProt P36969). The experiment is described as follows: Primary qHTS Assay for Inhibitors of Recombinant Selenoprotein Glutathione Peroxidase 4 (GPX4) (AID 1845192). Put shortly: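 GR-coupled assay: recombinant GPX4 preincubated 30 min with compound at room temperature; final 200 nM GPX4, 1 mM GSH, 0.5 mM cumene hydroperoxide, 0.5 mM NADPH, 100 nM GR, 0.01% BSA, pH 7.5 Tris. NADPH fluorescence (340/450 nm) read at 0 and 15 min.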

Experimental findings from PubChem BioAssay (NCATS) are described below.

Inconclusive results are not listed. Entries that show only a call come without a potency. Values without a mark were called inactive. Calls of active or inactive are those of the source. Calls follow the shape of the dose curve; as a rule, active = well fitted inhibition curve with a large enough effect; inconclusive = small, poorly fitted or top-dose-only effect; inactive = flat fitted curve, though single readings scatter.
Also: nearly all actives have a fitted effect of over 65% in size.

Sequence of Phospholipid hydroperoxide glutathione peroxidase GPX4 (Homo sapiens) (P36969 whole entry, looked up): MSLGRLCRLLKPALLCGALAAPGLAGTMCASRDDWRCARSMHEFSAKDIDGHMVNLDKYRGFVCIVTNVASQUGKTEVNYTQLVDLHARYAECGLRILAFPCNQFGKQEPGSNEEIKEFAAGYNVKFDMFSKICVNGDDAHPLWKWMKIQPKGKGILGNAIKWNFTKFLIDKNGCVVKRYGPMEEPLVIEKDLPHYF
Sequence of Glutathione peroxidase 1 (Homo sapiens) (P07203 whole entry, looked up): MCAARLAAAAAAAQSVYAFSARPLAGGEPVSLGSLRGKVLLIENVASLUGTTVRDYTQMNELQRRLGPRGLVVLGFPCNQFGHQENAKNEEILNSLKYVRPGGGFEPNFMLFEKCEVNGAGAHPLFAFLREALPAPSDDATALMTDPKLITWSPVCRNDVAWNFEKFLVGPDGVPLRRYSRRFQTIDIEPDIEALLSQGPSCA

Take `N#CC(C#N)=C(N)/C(C#N)=C/c1ccc(O)cc1`: the Potency result in experiment [1] and in experiment [2] was “inactive” throughout.

For `CC[C@H](NC(=O)c1c(C)c(-c2ccccc2)nc2ccccc12)c1ccccc1`, the Potency result in experiment [1] and in experiment [2] was “inactive” each time.

For the molecule `O=C(O)c1cc(=O)cc(C(=O)O)[nH]1`, the Potency entry in experiment [1] and in experiment [2] was “inactive” throughout.

As to `C[C@]12C=CC(=O)C=C1CC[C@@H]1C2=CC[C@]2(C)[C@@H](C(=O)CN3CCN(c4cc(N5CCCC5)nc(N5CCCC5)n4)CC3)CC[C@@H]12`, the Potency entry in experiment [1] and in experiment [2] was “inactive” in each case.

For `Nc1ncnc2c1ncn2C1CCCO1` (stereo not drawn), the Potency result in experiment [1] and in experiment [2] was “inactive” in each case.

As for `CCCc1c(OCCCOc2ccc(OCC(=O)O)cc2)ccc(C(C)=O)c1O`, the Potency result in experiment [1] and in experiment [2] was “inactive” throughout.

As to `COc1cc(C(O)CO)ccc1O` (stereo not drawn), the Potency entry in experiment [1] and in experiment [2] was “inactive” each time.

For the molecule `N#C/C(=C\c1ccc(O)c(O)c1)C(=O)NCCc1ccccc1`, the Potency result in experiment [1] and in experiment [2] was “inactive” in each case.

With `Oc1ccc(/C=C/c2ccc(/C=C/c3ccc(O)cc3)c(Br)c2)cc1`, the Potency result in experiment [1] and in experiment [2] was “inactive” throughout.

On to `CCCCCCCCCCCCCCSCC(=O)O`, for which the Potency entry in experiment [1] and in experiment [2] was “inactive” each time.

`NCC(O)c1ccc(O)c(O)c1` (stereo not drawn): the Potency entry in experiment [1] and in experiment [2] was “inactive” in each case.

Consider `COc1ccccc1N1CCN(CCN(C(=O)c2ccc(F)cc2)c2ccccn2)CC1`, for which the Potency result in experiment [1] and in experiment [2] was “inactive” in each case.

In the case of `CCCCCCCC/C=C\CCCCCCCC(=O)NCCc1ccc(O)c(O)c1`, the Potency result in experiment [1] and in experiment [2] was “inactive” in each case.

As to `OCC1NCC(O)C(O)C1O` (stereo not drawn), the Potency result in experiment [1] and in experiment [2] was “inactive” each time.

Take `NCCCCN=C(N)N`: the Potency result in experiment [1] and in experiment [2] was “inactive” in each case.

In the case of `NCCS(=O)O`, the Potency result in experiment [1] and in experiment [2] was “inactive” each time.

`O=C(O)c1cc2cc(F)ccc2[nH]1`: the Potency entry in experiment [1] and in experiment [2] was “inactive” throughout.

Regarding `Nc1ccc2c3c(cccc13)C(=O)NC2=O`, the Potency result in experiment [1] and in experiment [2] was “inactive” each time.

With `O=c1cc(-c2ccccc2)[nH]c2nc(Cl)ccc12`, the Potency result in experiment [1] and in experiment [2] was “inactive” throughout.

As for `CCCCCC(O)CCCC(=O)O` (stereo not drawn), the Potency result in experiment [1] and in experiment [2] was “inactive” throughout.

In the case of `COc1cccc(OC)c1OCCNCC1CSc2ccccc2O1` (stereo not drawn), the Potency entry in experiment [1] and in experiment [2] was “inactive” each time.

In the case of `CC#CCOC(=O)c1c(C)nc2sc3c(c2c1N)CCC(O)C3` (stereo not drawn), the Potency entry in experiment [1] and in experiment [2] was “inactive” each time.

For the molecule `Nc1ccc(-c2ccc3ccccc3n2)cc1`, the Potency entry in experiment [1] and in experiment [2] was “inactive” in each case.

For the molecule `Cc1nc2c(OCc3ccccc3)cccn2c1CC#N`, the Potency result in experiment [1] and in experiment [2] was “inactive” in each case.

For `CN1C2CCC1CC(OC(c1ccccc1)c1ccccc1)C2` (stereo not drawn), the Potency result in experiment [1] and in experiment [2] was “inactive” each time.

Take `CCN1C(=O)C=CC1=O`: the Potency entry in experiment [1] and in experiment [2] was “inactive” in each case.

For the molecule `COc1ccccc1N1CCN(CCCCN2C(=O)c3ccccc3C2=O)CC1`, the Potency entry in experiment [1] and in experiment [2] was “inactive” each time.

Consider `CC(C)NC[C@H](O)COc1ccc(CC(N)=O)cc1`, for which the Potency entry in experiment [1] and in experiment [2] was “inactive” each time.

On to `O=C(O)[C@H]1NCCC[C@H]1C(=O)O`, for which the Potency entry in experiment [1] and in experiment [2] was “inactive” in each case.

`CCCCS(=N)(=O)CC[C@H](N)C(=O)O` (stereo partly drawn): the Potency entry in experiment [1] and in experiment [2] was “inactive” throughout.

Take `CN1CCCC1CCOC(C)(c1ccccc1)c1ccc(Cl)cc1` (stereo not drawn): the Potency entry in experiment [1] and in experiment [2] was “inactive” each time.

`CCC(=O)N1CCN(C(=O)c2ccccc2)CC1`: the Potency entry in experiment [1] and in experiment [2] was “inactive” in each case.

As for `NC(N)=NC(N)=Nc1ccccc1`, the Potency entry in experiment [1] and in experiment [2] was “inactive” in each case.

As for `COC(=O)[C@H](NC(=O)c1cc(-c2ccccc2)nc2ccccc12)c1ccccc1`, the Potency entry in experiment [1] and in experiment [2] was “inactive” throughout.

Regarding `CN(C)S(=O)(=O)c1ccc2c(c1)/C(=C/c1cc3c([nH]1)CCCC3)C(=O)N2`, the Potency entry in experiment [1] and in experiment [2] was “inactive” each time.

On to `CNCCNS(=O)(=O)c1cccc2cnccc12`, for which the Potency result in experiment [1] and in experiment [2] was “inactive” in each case.

With `CCCCCCN(CCCCCC)C(=O)Cc1c(-c2ccc(F)cc2)[nH]c2ccccc12`, the Potency result in experiment [1] and in experiment [2] was “inactive” each time.

On to `COC(=O)C(C)(N)Cc1ccc(O)cc1` (stereo not drawn), for which the Potency entry in experiment [1] and in experiment [2] was “inactive” each time.

Turning to `Nc1nc2c(nc(Br)n2C2OC3COP(=O)(O)O[C@@H]3C2O)c(=O)[nH]1` (stereo partly drawn), the Potency result in experiment [1] and in experiment [2] was “inactive” throughout.

For `CC(=O)/C(C)=N/O`, the Potency entry in experiment [1] and in experiment [2] was “inactive” in each case.

As to `N#C/C(=C\c1ccc(O)c(O)c1)C(=O)NCCCNC(=O)/C(C#N)=C/c1ccc(O)c(O)c1`, the Potency entry in experiment [1] and in experiment [2] was “inactive” each time.

As to `O=c1[nH]c(=S)[nH]c(-c2ccccc2)c1Cc1c(O)ccc2ccccc12`, the Potency entry in experiment [1] and in experiment [2] was “inactive” each time.

On to `C=CCN1CCc2cc(O)c(O)cc2C(c2ccccc2)C1` (stereo not drawn), for which the Potency result in experiment [1] and in experiment [2] was “inactive” in each case.

Take `NCCNS(=O)(=O)c1cccc2c(Cl)cccc12`: the Potency entry in experiment [1] and in experiment [2] was “inactive” each time.

Consider `O=C(O)Cc1c[nH]c2ccc(O)cc12`, for which the Potency entry in experiment [1] and in experiment [2] was “inactive” in each case.

`COc1ccc(-c2cc3ncc(C)n3c(Nc3ncccc3C(N)=O)n2)cc1OC`: the Potency result in experiment [1] and in experiment [2] was “inactive” throughout.

Take `CCN(CC)CCCCCCCCOC(=O)c1cc(OC)c(OC)c(OC)c1`: the Potency entry in experiment [1] and in experiment [2] was “inactive” throughout.

Regarding `CC(C)(C)NCC(O)COc1cccc2[nH]c(=O)[nH]c12` (stereo not drawn), the Potency result in experiment [1] and in experiment [2] was “inactive” in each case.

Consider `N#Cc1cc2nc(O)c(O)nc2cc1[N+](=O)[O-]`, for which the Potency result in experiment [1] and in experiment [2] was “inactive” each time.

On to `NC(N)=NC(N)=Nc1cccc(Cl)c1`, for which the Potency result in experiment [1] and in experiment [2] was “inactive” throughout.

`Cc1ccc([N+](=O)[O-])cc1S(=O)(=O)N(C)C`: the Potency result in experiment [1] and in experiment [2] was “inactive” throughout.

For the molecule `N[C@@H](CCCC(=O)O)C(=O)O`, the Potency entry in experiment [1] and in experiment [2] was “inactive” each time.

Consider `Cc1nc2n(c(=O)c1CCN1CCC(c3noc4cc(F)ccc34)CC1)CCCC2O` (stereo not drawn), for which the Potency result in experiment [1] and in experiment [2] was “inactive” each time.

Consider `Cc1cccc(C(=O)NCN2CCN(c3ccccc3C#N)CC2)c1`, for which the Potency result in experiment [1] and in experiment [2] was “inactive” throughout.
